Screening results (PubChem)
HepG2 tox: HepG2 cytotoxicity, counter-screen for TGF-b inhibitors; HepG2 CAGA-GFP viability, ATP luminescence, 18 h; Potency, µM (top dose mostly 46.1 µM), for the others: at the top dose activity change, negative = cytotoxicity, usual class: cytotoxic; 410,000 compounds, 0.76% hits; AID 588856
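HepG2 CAGA-GFP cells (1000/well, DMEM with 1% FBS) received compound, then TGF-beta at 500 pg/mL final, and were incubated 18 hours at 37 degrees C. Viability was read by CellTiter-Glo luminescence. Media-only wells were set as complete cell-killing and DMSO as no toxicity.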
TDP1 cell CPT: DT40-hTDP1 cell growth loss with CPT. 420,000 compounds, 12% hits. Potency, µM (top dose mostly 46.2 µM), without a hit: at the highest dose activity change, negative = growth inhibition, hits mostly inhibitors. chicken DT40 Tdp1-/-;hTDP1 cells + 20 nM CPT, ATP luminescence, 48 h; note: % is set by controls: 0 for no effect and ±100 for the full control effect; nearly all actives have a fitted effect of over 55% in size
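Cell growth measured by CellTiter-Glo luminescence after a minimum 48 h, 37 C compound exposure with 20 nM CPT in Tdp1-knockout DT40 cells stably expressing hTDP1, seeded 400/well; qHTS titration format.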
ATXN2 expr inh: reduces ATXN2 reporter expression in HEK-293 cells. Potency, µM (series often up to 57 µM), without a hit: top-dose activity change, negative = inhibition, actives largely listed as inhibitors. HEK-293 ATXN2-luciferase reporter, luminescence, 24 h. 360,000 compounds, 0.72% hits; note: % is set by controls: 0 for no effect and ±100 for the full control effect; nearly all actives have a fitted effect of over 55% in size
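ATXN2-luciferase reporter cells (luciferase flanked by upstream and downstream ATXN2 gene portions) were treated 24 h at 37 °C with compounds at up to 57 uM. SteadyGlo luminescence gave expression; GF-AFC fluorescence gave viability.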
DT40 TDP1 no CPT: qHTS for Inhibitors of human tyrosyl-DNA phosphodiesterase 1 (TDP1): qHTS in cells in absence of CPT | DT40 Tdp1-/- hTDP1 cells, no CPT, ATP luminescence, 48 h | Potency, µM (titrated, usually from 46.2 µM), for the others: top-dose activity change, negative = growth inhibition, most hits filed as inhibitors | 420,000 compounds, 15% hits | AID 686978, 2013; note: % is set by controls: 0 for no effect and ±100 for the full control effect; nearly all actives have a fitted effect of over 55% in size
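No-CPT arm: Tdp1-/-;hTDP1 DT40 cells (400/well) plus compounds, incubated ≥48 hr at 37 °C. Readout CellTiter-Glo luminescence.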
S2 tox: cell viability loss in ATXN counter-screen. S2 cells (HEK-293 line with an ATXN2-luciferase reporter) viability, CellTiter-Fluor protease fluorescence, 24 h. Potency, µM (doses to about 56.7 µM), hits mostly cytotoxic. 400,000 compounds, 0.49% hits; note: nearly all actives have a fitted effect of over 40% in size
TGFb inhibitor: blocks TGF-b signaling; HepG2 CAGA-GFP TGF-b/SMAD3 reporter, GFP fluorescence, 18 h; TGF-beta stimulated, 500 pg/mL final; Potency, µM (highest dose often 46.1 µM), for inactives: at the top dose activity, negative = inhibition, most hits filed as inhibitors; 410,000 compounds, 1.2% hits; AID 588855; note: % is set by controls: 0 for no effect and ±100 for the full control effect; nearly all actives have a fitted effect of over 65% in size
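Smad-responsive CAGA-GFP expression was quantified in HEPG2 cells exposed to compounds and 500 pg/mL final TGF-beta for 18 h at 37 degrees C; unstimulated wells defined full inhibition.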
* = called active by the depositor; i = inactive; ? = inconclusive; nt = no result given; [ ] = dose if it differs, or a comment. An excerpt weighted towards active compounds, which were near 17% of everything screened. Calls come from the whole dose curve; as a rule, active = well fitted curve in the direction sought with a large enough effect; inconclusive = small, poorly fitted or top-dose-only effect, or another doubt; inactive = no such curve, though single readings can be large; an effect the other way counts as inactive or inconclusive. Potency is the fitted concentration of half-maximal effect.

SMILES	HepG2 tox	TDP1 cell CPT	ATXN2 expr inh	DT40 TDP1 no CPT	S2 tox	TGFb inhibitor
CC1CCN(C(=O)CN2CC(C)Sc3ccccc32)CC1 (stereo not given)	5.2%	?	13.9%	?	?	0.9%
O=[N+]([O-])c1ccc(-c2c(-c3ccccc3)ncc3ccc(F)cc23)cc1	-33.0%	?	70.7%	?	i	-20.2%
CC1CCc2nc(-c3cc4ccc(O)cc4oc3=O)sc2C1 (stereo not given)	-5.7%	-8.5%	nt	?	nt	170.1%
Cc1cccc(NC(=O)CCC2CCN(C(=O)c3ccc(C)s3)CC2)c1	-5.2%	-20.3%	-33.5%	4.11µM*	i	-21.2%
Cc1nc(Nc2nc3ccccc3o2)nc2c1CCC2	-19.0%	?	?	20.6µM*	i	13.7%
CCn1cc(CN2CCC(C(=O)Nc3ccc(Oc4ccccc4F)cc3)CC2)c(C)n1	-27.2%	?	-17.0%	25.9µM*	i	-6.9%
COc1cc(O)c(C(CC(=O)N2CCN(c3ccccc3)CC2)c2ccc(N(C)C)cc2)c(OC)c1 (stereo not given)	-1.1%	23.1µM*	-1.8%	-20.1%	i	?
Fc1ccc(N2CCN(Cc3ccccn3)CC2)cc1	-6.7%	-1.3%	-10.1%[11.3 µM]	11.7%	i	-4.1%
Cc1nc2c(sc(=S)n2Cc2ccco2)c(=O)n1CC(=O)Nc1ccc(F)cc1	17.7%	?	nt	?	nt	23.2%
CC(=O)CC1c2cc(F)ccc2C=C(c2ccsc2)N1c1ccc(-c2cccnc2)cc1 (stereo not given)	nt	?	-21.0%	?	?	nt
O=C1CCCN1CCCN=c1c([N+](=O)[O-])nn(-c2ccc(Cl)cc2)n1O	4.4%	3.26µM*	?	6.51µM*	?	?
CC1=C(C(=O)N2CCCCCC2)CC(CC(=O)NC2CC2)C(=O)N1Cc1ccccc1 (stereo not given)	5.1%	3.2%	1.7%	2.3%	i	9.9%
Cc1ccc(S(=O)(=O)Nc2cccc(-c3ccc(N4CCCCCC4)nn3)c2)c(C)c1	-2.6%	?	20.1%	?	i	-4.2%
O=C(Cn1c(C(F)(F)F)nc2ccccc21)N/N=C/c1ccco1	13.7%	-2.9%	16.0%	-5.5%	?	8.2%
O=C(N/N=C/c1ccc(Cl)c([N+](=O)[O-])c1)c1cc(-c2ccccc2)nc2ccccc12	-3.1%	6.51µM*	nt	7.31µM*	i	-7.2%
Cc1cccc2sc(NC(=O)C3CCN(C(=O)c4ccco4)CC3)nc12	-13.2%	?	-19.8%	?	i	-20.6%
CC1(C)OC(c2ccccc2)=C/C(=C/C=Nc2ccccc2)O1	-11.4%	23.1µM*	-0.3%	?	?	?
CC1(c2nnnn2Cc2ccccc2)CCC(=O)N1Cc1cccc(C(F)(F)F)c1 (stereo not given)	nt	-1.8%	-2.6%	-22.2%	i	nt
Cc1ccc(-c2onc3ccc(C=O)cc23)cc1	-24.1%	16.4µM*	32.1%	18.4µM*	i	-4.3%
O=C(c1cnn2c1NC(c1ccco1)CC2C(F)(F)F)N1CCN(c2cccc(Cl)c2)CC1 (stereo not given)	-14.5%	16.4µM*	?	8.2µM*	i	?
O=C(NCCc1csc(-c2cccnc2)n1)c1ccc(Cl)cc1	-36.9%	-17.3%	6.5%	?	?	-7.9%
COc1ccc2c(=O)c(C(=O)NCCc3ccccc3)c[nH]c2c1	-2.6%	16.4µM*	nt	?	?	-24.4%
Cc1cc(N2CCN(C(=O)/C=C/C(=O)O)CC2)c2ccccc2n1	-2.9%	0.5%	nt	-2.1%	?	-2.5%
Oc1ccc(C[C@@H]2CNCCN2CC2CCCCC2)cc1	-50.4%	16.4µM*	-10.0%	23.1µM*	i	-6.7%
COc1ccc(C(=O)C2CCCN(C(=O)c3noc4c3CCCC4)C2)cc1F (stereo not given)	-5.2%	?	-8.3%[2.22 µM]	18.4µM*	i	0.4%
SMILES	HepG2 tox	TDP1 cell CPT	ATXN2 expr inh	DT40 TDP1 no CPT	S2 tox	TGFb inhibitor
Cc1cccc(-c2nc3cc(NC(=O)COc4ccccc4F)ccc3o2)c1	2.8%	-2.6%	5.0%	-9.3%	i	1.3%
Cc1ccnc(NC(=O)CN(C)S(=O)(=O)c2cccc3nsnc23)c1	4.0%	?	2.3%	7.31µM*	i	-10.6%
CCOc1cc(NC(=O)C2CC2)c(OCC)cc1NC(=O)CCn1nnc2ccccc21	-3.3%	-29.3%	-2.8%	-9.8%	i	-29.7%
COC(=O)[C@]1(Cc2ccccc2)N[C@H](CN(C)S(=O)(=O)c2ccc(-c3ccccc3)cc2)[C@@H]2C(=O)N(C)C(=O)[C@@H]21	-30.9%	25.9µM*	-8.3%	20.6µM*	i	7.3%
O=C(CC1(O)C(=O)N(Cc2ccccc2)c2ccc(Br)cc21)c1ccccc1 (stereo not given)	-59.6%	14.6µM*	?	5.8µM*	?	?
Clc1ccc2nc(-c3ccc(Cl)nc3)[nH]c2c1	-3.4%	?	35.8%	?	i	-6.9%
CC(C)(C)NC(=O)CCCCCCCC(=O)NC(C)(C)C	-8.6%	-3.4%	4.1%[11.3 µM]	-4.9%	i	1.0%
Cc1ccc(S(=O)(=O)N(C)C)cc1NC(=S)N1CCc2ccccc21	-2.5%	-26.2%	-25.0%	-23.2%	i	-14.6%
CC(=O)OC1COC(n2c(O)c(N=NC(N)=S)c3ccccc32)C(OC(C)=O)C1OC(C)=O (stereo not given)	-18.0%	-24.6%	-2.8%	-0.1%	?	-11.9%
O=C1C=C(C#Cc2ccccc2)C[C@@H](c2ccc(F)cc2)C1	-99.5%	4.61µM*	?	4.61µM*	?	?
COc1cc(CC(=O)Nc2ccc3c(c2)CCC3)cc(OC)c1OC	-21.2%	9.2µM*	-23.2%	11.6µM*	i	0.0%
CN(O)/C=C/C(=O)c1ccc(Br)cc1	-0.6%	16.4µM*	-9.4%[11.3 µM]	?	i	-0.1%
O=S1(=O)CC(O)C(O)CS1 (stereo not given)	nt	23.1µM*	-5.0%	?	i	nt
COc1ccc([C@H]2CC(=O)C=C(c3ccc(-c4ccccc4)c(F)c3)C2)cc1OC	-0.3%	?	2.5%	?	i	?
CCCN(CC1CC1)c1nc(N)c2c(N)nc(OC)cc2c1C#N	-4.7%	16.4µM*	-11.7%	23.1µM*	i	-12.3%
CCCCCCCCCCOC(=O)Cn1c(COc2ccccc2OC)[n+](C)c2ccccc21	-99.8%	1.03µM*	?	1.3µM*	?	?
